ClpP mod – qHTS Assay for Activators of ClpP | purified B. subtilis ClpP, FRET peptide cleavage, 20 min | Potency, µM (series often up to 57.5 µM) | actives 1.9% (n = 340,000) | AID 651965, 2013; active = well fitted falling curve with a large enough effect; inconclusive = small, poorly fitted or top-dose-only effect; inactive = no such curve, though single readings can be large or run the other way; note: the source files actives as falling curves though it sought activators and does not explain the sign; nearly all actives have a fitted effect of over 65% in size
Target sequence (P80244 whole entry, looked up): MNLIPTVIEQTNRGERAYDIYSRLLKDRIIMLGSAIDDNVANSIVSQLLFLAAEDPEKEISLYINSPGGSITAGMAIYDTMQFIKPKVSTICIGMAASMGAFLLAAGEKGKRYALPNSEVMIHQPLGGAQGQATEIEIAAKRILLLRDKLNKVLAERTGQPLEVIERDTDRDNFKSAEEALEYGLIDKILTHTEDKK
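Buffer: 100 mM Tris/HCl pH8, 100 mM KCl, 0.05% low protease BSA, 2.5% glycerol, 0.01% Tween-20. ClpP 10 microg/mL final; 20 min RT; delta FRET normalized to ADEP and DMSO controls.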
DRD3 antagonist – blocks the human D3 dopamine receptor; D3R cells, DiscoveRx beta-arrestin luminescence, antagonist mode; hits give low values; max response, negative = inhibition, %; actives 2.5% (n = 360,000); in the data active = max response below about -50%; inconclusive = no clear call, values can overlap the other calls
Target sequence (P35462 whole entry, looked up): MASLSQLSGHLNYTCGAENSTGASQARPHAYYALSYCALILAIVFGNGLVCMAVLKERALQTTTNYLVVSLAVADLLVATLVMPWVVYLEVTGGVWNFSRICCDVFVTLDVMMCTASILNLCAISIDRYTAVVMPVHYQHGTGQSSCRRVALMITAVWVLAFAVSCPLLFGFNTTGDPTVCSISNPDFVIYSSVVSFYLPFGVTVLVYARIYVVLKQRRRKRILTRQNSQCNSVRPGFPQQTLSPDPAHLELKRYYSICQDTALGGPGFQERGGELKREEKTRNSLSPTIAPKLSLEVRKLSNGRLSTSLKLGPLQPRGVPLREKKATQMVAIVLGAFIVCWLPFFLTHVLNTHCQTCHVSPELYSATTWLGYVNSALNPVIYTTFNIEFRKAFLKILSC
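Cells expressing the human receptor were seeded at 1500 cells/well, incubated overnight at 37 degrees C in 5% CO2, then exposed to library compounds with dopamine controls for 90 minutes at 37 degrees C before luminescent detection.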
TDP1 cell noCPT – qHTS for Inhibitors of human tyrosyl-DNA phosphodiesterase 1 (TDP1): qHTS in cells in absence of CPT | Potency, µM (series often up to 46.2 µM), usual class: inhibitors | DT40 Tdp1-/- hTDP1 cells, no CPT, ATP luminescence, 48 h | actives 15% (n = 420,000); note: nearly all actives have a fitted effect of over 55% in size
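A cellular qHTS used chicken DT40 cells lacking endogenous Tdp1 but carrying stably transfected human TDP1. Compounds were applied without camptothecin, and cell growth kinetics were judged by ATP-dependent luminescence after ≥48 hr.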
TDP1 cell CPT – growth inhibition of DT40 Tdp1-/-;hTDP1 cells with camptothecin (screen for TDP1 inhibitors); chicken DT40 Tdp1-/-;hTDP1 cells + 20 nM CPT, ATP luminescence, 48 h; Potency, µM (series often up to 46.2 µM), actives largely listed as inhibitors; actives 12% (n = 420,000); AID 686979; note: nearly all actives have a fitted effect of over 55% in size
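Chicken DT40 Tdp1-/- cells stably complemented with human TDP1 were seeded at 400 cells/well in medium containing 20 nM camptothecin, exposed to pin-transferred compounds, and grown at 37 °C for at least 48 hr. Viability was read as ATP luminescence.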
D3 ag – D3 dopamine receptor (human) agonism; D3R DiscoveRx beta-arrestin cells, luminescence, 90 min; max activation, %; actives 0.58% (n = 410,000); in the data active = max activation above about 30%
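Agonist-mode cell screen: cells plated at 1500/well and incubated overnight at 37 °C, then exposed to library compounds for 90 min at 37 °C. Detection reagent was added for 30–60 min at room temperature, and luminescence was read.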
IL1B secr inh – inhibitors of inflammasome signaling (IL-1 beta secretion). actives 4.7% (n = 360,000). activity change, % at 57.5 µM. AID 743279. THP-1 LPS/ATP IL-1B secretion, AlphaLISA, 16 h; hits give low values; in the data active = activity change below about -50%; inconclusive = mostly about -30% to -49%
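THP-1 cells pretreated 1 hr with compounds (up to 57.5 uM final), then stimulated with LPS (250 ng/mL final) plus ATP (1.25 mM final); secreted IL-1B measured by AlphaLISA after 16 hr, decreased signal indicating inhibition.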
Numbers stand for hits; 0 = inactive; ? = inconclusive; - = no result given. The list is not random: actives were taken first. Their share in the collection is about 21%. Unless noted, calls come from the whole dose curve; as a rule, active = well fitted inhibition curve with a large enough effect; inconclusive = small, poorly fitted or top-dose-only effect; inactive = flat fitted curve, though single readings scatter.

SMILES	ClpP mod	DRD3 antagonist	TDP1 cell noCPT	TDP1 cell CPT	D3 ag	IL1B secr inh
Cc1ccc(-c2nnc(Cc3ccc([N+](=O)[O-])cc3)o2)cc1	0	0	?	0	0	0
Cc1ccc2c(c1)[nH]c1c(=O)n(Cc3ccccn3)cnc12	32µM	0	0	0	0	0
COCC(C)NC(=O)C1=CC(c2ccc3c(c2)OCO3)=NS(=O)(=O)N1C (centres undefined)	0	-	0	0	0	-
CS(=O)(=O)c1ccc(Nc2nc(C(N)COCc3ccccc3)cs2)cc1 (centres undefined)	0	0	20.6µM	20.6µM	0	0
O=C(CSc1nnc(CN2CCCC2)n1-c1ccccc1)c1ccc2c(c1)OCO2	0	0	16µM	?	0	0
CCOC(=O)c1c(C)oc2c1c1c(c3ccccc32)OCN(Cc2ccccn2)C1	0	0	?	?	0	-75.3
CCOc1cccc(C(=O)N(Cc2ccc(N(C)C)cc2)CC2CCCO2)c1 (centres undefined)	0	-	16.4µM	14.6µM	0	-
O=C(CSc1nc2ccccc2s1)NC1CCCC1	0	0	0	0	0	0
N#CC1=C(N)Oc2cc(N)ccc2C1c1cccc(F)c1 (centres undefined)	-	0	?	?	0	0
Cc1ccc2nc(-c3ccc(C#N)cc3)c(Cc3ccccc3)n2c1	0	0	?	?	0	?
CCN1C(=O)/C(=C/c2nc3ccccc3c(=O)[nH]2)c2ccccc21	0	0	?	?	0	0
FC(F)(F)Oc1ccc(NC(=S)Nc2ccccc2N2CCOCC2)cc1	-	0	16µM	?	0	0
Cc1cccc(-c2nc3ccccc3n2Cc2ccccc2)c1	0	-	5.2µM	?	0	-
CCCCCOc1ccc(CSCCNC(=S)Nc2ccccc2)cc1	0	0	0	0	0	0
CCn1c(C)cc(/C=C2/SC(=O)N(C(C)C(=O)OC)C2=O)c1C (centres undefined)	-	0	20.6µM	?	0	0
Cn1nnnc1SCC(=O)NNC(=O)c1ccc(Cl)cc1	-	0	0	0	0	0
CCOC(=O)c1c(C)oc2ncnc(N3CCN(c4ccccc4F)CC3)c12	0	-	13µM	18µM	0	-
CC(=O)c1csc(-c2cccc(-c3nc4ccc(Cl)cn4c3NC3CCCCC3)c2)c1	0	0	?	21µM	0	0
O=C(Cn1c2[n+](c3ccc(C(F)(F)F)cc31)CCCCC2)Nc1ccccc1	0	-51	0	?	0	0
Cc1ccc2c(CNCCc3ccco3)c(C(=O)O)n(Cc3ccc(F)cc3)c2c1	0	-	25.9µM	20.6µM	0	-
Cc1ccc(S(=O)(=O)N(CC(=O)NC2CC3CCC2C3)c2ccccc2)cc1 (centres undefined)	0	0	?	?	0	0
CN(C)c1ncnc2c1nnn2C1OC(CO)C(O)C1O (centres undefined)	0	0	0.33µM	0.58µM	0	0
Cc1c(-c2ccc(F)cc2)nc(N)c(C#N)c1-c1cccs1	0	0	0	0	0	0
O=C(NCc1cccc(Cl)c1)c1oc(=O)c2ccccc2c1-c1ccccc1	0	-	0	0	0	-
O=C(NCc1ccccc1)c1cc(C2COCCN2C(=O)c2cccs2)on1 (centres undefined)	0	0	0	0	0	0
SMILES	ClpP mod	DRD3 antagonist	TDP1 cell noCPT	TDP1 cell CPT	D3 ag	IL1B secr inh
CC(NC(=O)c1ccc(F)cc1)C(=O)NC1=NCCS1 (centres undefined)	-	0	0	0	0	0
Cc1cc(NC(=O)c2cncc(Br)c2)ccc1NC(=O)c1cc2ccccc2o1	0	0	8.2µM	13µM	0	?
CCn1c(-c2ccccc2F)nc2cc(NC(C)=O)cc(C(=O)N3CCC[C@H]3C(=O)OC)c21	-	-	0	0	-	-
Cc1[nH]c2ccc(F)cc2c(=O)c1SC(F)(F)C(F)C(F)(F)F (centres undefined)	0	0	?	?	0	0
COc1cc(CNCCN(C)C)c(Br)cc1OC1CCCC1	0	0	?	18µM	0	0
CCN(CC)C(=O)C1=C(C)N(Cc2ccc(C(C)(C)C)cc2)C(=O)C(CC(=O)NCCN2CCOCC2)C1 (centres undefined)	0	0	0	0	0	0
COc1ccc(NS(=O)(=O)c2ccc(NC(=O)C3CCCO3)cc2)cc1 (centres undefined)	0	0	?	?	0	0
Cc1cc(C(=O)N2CCN(c3ccc([N+](=O)[O-])cc3)CC2)n[nH]1	0	0	2.6µM	3.3µM	0	0
O=C(CCCCCCC(=O)Nc1ccccc1)NO	-	-	0.6µM	0.42µM	0	-
O=C(CCNS(=O)(=O)c1ccccc1)NNC(=O)COc1ccccc1F	0	0	0	0	0	0
COCC(=O)Nc1cc(Sc2ccccc2)ccc1N=C(NC(=O)OC)NC(=O)OC	-	-	?	?	0	-
COc1ccc(OC)c(-n2c(-c3cccc(S(=O)(=O)N(C)C)c3)n[nH]c2=S)c1	-	0	0	0	0	0
O=C1OCCN1/N=C/c1ccc([N+](=O)[O-])o1	0	0	15µM	13µM	0	0
O=C(NC(=S)Nc1ccccc1N1CCCC1)c1ccc(-c2cccc([N+](=O)[O-])c2)o1	0	?	?	?	0	?
O=C(NCc1cccnc1)C(=O)Nc1nc(C23CC4CC(CC(C4)C2)C3)cs1	-	0	16.4µM	?	0	0
C=CCc1ccccc1OCC(=O)NNC(=S)NCc1ccccc1	0	0	5.17µM	6.51µM	0	0
COc1ccc(C(=O)COC(=O)C2CCCN2C(=O)C23CC4CC(CC(C4)C2)C3)cc1 (centres undefined)	0	0	0	23µM	0	0
Cc1cc(C)c2nc(NNC(=O)c3cc(-c4cccs4)nc4ccccc34)sc2c1	0	0	5.17µM	4.61µM	0	0
CC(C)OC(=O)c1cccc(C(=O)Nc2cccc(NC(=O)c3cccc(C(=O)OC(C)C)n3)n2)n1	-	0	2.06µM	?	0	0

Source: PubChem
